These results are taken from PubChem BioAssay AID1347433 (National Center for Advancing Translational Sciences (NCATS), 2020).

The structures appear in SMILES notation. Results filed as inconclusive are left out. Entries that show only a call come without a potency. The source made the active and inactive calls. Calls follow the shape of the dose curve; as a rule, active = well fitted curve in the direction sought with a large enough effect; inconclusive = small, poorly fitted or top-dose-only effect, or another doubt; inactive = no such curve, though single readings can be large or run the other way.

Chain of Single-stranded DNA cytosine deaminase (Homo sapiens) (Q9GZX7 whole entry, looked up): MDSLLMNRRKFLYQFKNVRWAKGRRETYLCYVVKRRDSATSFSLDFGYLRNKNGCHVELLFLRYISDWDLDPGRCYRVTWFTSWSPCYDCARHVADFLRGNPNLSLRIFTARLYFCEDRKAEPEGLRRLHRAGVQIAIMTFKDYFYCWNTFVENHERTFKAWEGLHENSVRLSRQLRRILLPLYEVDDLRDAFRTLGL

The assay addresses Single-stranded DNA cytosine deaminase (Homo sapiens) (UniProt Q9GZX7). Briefly: Confirmatory (Round 2) qHTS assay for inhibitors of Activation Induced Cytidine Deaminase (AID): AID signals. The conditions noted are these: AID deamination FRET-based fluorescence assay with UDG, 4 h; series mostly up to 78.4 µM. An excerpt:
Assay Provider (PI) Patricia Gearhart Ph.D. National Institute on Aging National Institute of Health (NIH), Bethesda, MD Assay Provider (PI) Rahul Kohli Ph.D. Perelman School of Medicine University of Pennsylvania, Philadelphia, PA Activation-Induced Deaminase (AID) is a cytosine deaminase which converts cytosine into uracil within stretches of ssDNA. The presence of uracil in DNA initiates a cascade of mutagenic DNA repair to introduce point mutations and DNA double strand breaks. Specific targeting of AID to the immunoglobulin heavy chain loci (Igh) promotes mutagenesis in the antibody variable region for somatic hypermutation (SHM) or switch regions leading to class switch recombination (CSR). However, AID also plays a role in accumulating unnecessary mutations across the genome. Mis-targeting of AID results in the initiation of tumor development and leads to greater drug resistance among cancer cells when continually expressed. To identify an AID inhibitor, a small molecule library will be screened in collaboration with NCATS core facility at NIH. To confirm biological function, inhibitors will be examined in an in vitro murine B-cell activation assay and subsequent secondary validation screens. Top molecules will be further screened to identify inhibitory efficacy against a wild type primary splenocytes assay. Using these approaches, we hope to identify a small molecule with great efficacy and low toxicity for use as a molecular probe to further characterize AID's intricacies, or even as a therapeutic. A FRET based analysis of cytosine deamination, was developed to identify potential inhibitors of AID catalytic activity. This screen has two signal output, Read 1 evaluates the AID inhibition response. The second readout (Read 2) evaluates UDG response and is uses as a counterscreen to exclude false positive inhibitors. Inhibition in AID and inactivity in the UDG signal is the desired outcome for this assay.
PROTOCOL TABLE SEQUENCE No. (e.g., 1, 2, 3, etc.); PARAMETER (e.g., Cells, Incubation, Reagent, etc.); VALUE; DESCRIPTION 1a; Reagent; 3 uL; [4/3x] 1 uM AID/2.67 U/mL UDG 1b; Reagent; 3 uL; 2 U/mL UDG 1c; Reagent; 3 uL; 1 uM AID 2a; Compound; 46 nL; Follow-up plates (0.64 uM - 10 mM) 2b; Control; 46 nL; ATA ([…] - 10 mM) 3; Time; 10 min; incubation at room temperature 4; Reagents; 1 uL; [4x] 250 nM DJC20 / 250 nM DJC23 [Substrate] 5; Time; 4 hr; incubation at room temperature 6; Reagent; 4 uL; [2x] 250 mM NaOH 7; Time; 15 sec; centrifuge at 1000 rpm 8; Time; 30 min; incubation at room temperature 9a; Detection; fluorescence (Read 1: AID); EnVision (PerkinElmer) plate reader, 540 excitation and 590 emission filters 9b; Detection; fluorescence (Read 2: UDG); EnVision (PerkinElmer) plate reader, 560 excitation and 665 emission filters NOTES (numbers refer to sequence above) 1a; Reagents were dispensed in a medium-binding black solid-bottom Greiner plates (789176F) using a BioRptr liquid dispenser. Dispense 3 uL of [4/3x] 1 uM AID (provided by Kohli lab) and [4/3x] 2 U/mL UDG (NEB M0280L) into columns 1, 2, 5 to 48. 1b; Dispense 3 uL of [4/3x] 2 U/mL UDG into column 3. 1c; Dispense 3 uL of [4/3x] 1 uM AID into column 4. 2a; Compound (7-points [uM]: 0.64; 3.2; 16; 80; 400; 2,000; 10,000; […]) double pin-transferred (Dip Factor = 2) using the Kalypsys (Wako USA) pintool equipped with a 1536 pinhead for a final concentration range of 7.32 nM - 114 uM. 2b; 10 mM Aurintricarboxylic Acid (Sigma A1895) (ATA, 8-point, n = 2, 1:2.5 dilution in column 2) double pin-transferred (Dip Factor = 2) using the Kalypsys (Wako USA) pintool equipped with a 1536 pinhead for a [final] range of 186 nM - 114 uM. 3; Room temperature incubation. 4; Dispense 1 uL of substrate mixture from the Kohli lab [4x] […] DJC20 and [4x] 250 nM DJC23 into columns 1 to 48 . 5; Room temperature incubation. 6; Dispense 4 uL of substrate mixture [2x] 250 mM NaOH into columns 1 to 48. 7; Centrifugation step to remove bubbles. […]
Consider `CN1CCN(CCCSc2nc(-c3ccccc3)nc3cc(=O)[nH]n23)CC1`, for which the Potency result was “inactive”. As for `O=c1cc2nc(-c3ccccc3)nc(SCCN3CCC(F)(F)CC3)n2[nH]1`, the Potency result is “inactive”.

Consider `O=c1cc2nc(-c3ccccc3)nc(SCCCc3ccncc3)n2[nH]1`, for which the Potency result is “inactive”. For `O=C(O)C1=CC(=C(c2ccc(O)c(C(=O)O)c2)c2ccc(O)c(C(=O)O)c2)C=CC1=O`, the Potency is 2240 nM (active). Consider `Cn1ccnc1CCSc1nc(-c2ccccc2)nc2cc(=O)[nH]n12`, for which the Potency entry was “inactive”. As to `Cc1noc(C)c1CCSc1nc(-c2ccccc2)nc2cc(=O)[nH]n12`, the Potency result was “inactive”. Next, `O=c1cc2nc(-c3ccccc3)nc(SCCCn3ccnc3)n2[nH]1`: “inactive”.
